# Test results as given in PubChem BioAssay AID2101 (National Center for Advancing Translational Sciences (NCATS), 2009).
# About 300 (0.091%) of roughly 330,000 compounds were called active. Inconclusive results (about 4%) are left out. The call rests on the fitted dose curve; in most records, active means well fitted inhibition curve with a large enough effect; inconclusive means small, poorly fitted or top-dose-only effect, or effect the other way, or another doubt; inactive means no such curve, though single readings can be large or run the other way. The entries come from a sample that favours actives as a whole.
# Target: Lysosomal acid glucosylceramidase (Homo sapiens) (UniProt P04062)
# Assay: qHTS Assay for Inhibitors and Activators of N370S glucocerebrosidase as a Potential Chaperone Treatment of Gaucher Disease;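 on activity change, negative = inhibition: 0% = full enzyme activity and -100% = no enzyme basal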
# Details: N370S GC spleen homogenate, 4MU-glucoside fluorescence; series mostly up to 59.4 µM; activity change, negative = inhibition: at the top concentration
# Text: NIH Chemical Genomics Center [NCGC]
# NIH Molecular Libraries Probe Production Centers Network [MLPCN]
# Assay Submitter (PI): Wei Zheng
# Glucocerebrosidase (GC) catalyzes the hydrolysis of beta-glucocerebroside to glucose and ceramide in lysosomes. Mutations in the glucocerebrosidase gene result in Gaucher disease, an autosomal recessive lysosomal storage disorder. Many of the mutations encountered in patients with Gaucher disease are missense alterations that may cause misfolding, decreased stability and/or mistrafficking of this lysosomal protein. […] These inhibitors include iminosugar analogs and three non-iminosugar inhibitors identified from a previous HTS of 62,000 compounds with the wild type recombinant enzyme. However, the enhancement of enzyme activity by the chaperone action of an enzyme inhibitor must be balanced against the direct inhibition of the enzyme. An enzyme activator could also function as a chaperone by binding to the enzyme and helping to correct its misfolding and mistrafficking. While activators for GC have not yet been identified, they may have better therapeutic potential than inhibitors. Therefore the discovery and development of chemical activators may provide a new strategy for the chaperone therapy.
# We have optimized a new assay using N370S mutant GC derived from the spleen of a Gaucher patient. […] In addition, the MLPCN compound library has expanded, which increases the chance of finding new and better probes.
# NCGC Assay Protocol Summary:
# This is a fluorogenic enzyme assay with 4-methylumbelliferyl-beta-D-glucopyranoside as the substrate and N370S glucocerebrosidase from human spleen homogenate as the enzyme preparation. Upon the hydrolysis of this fluorogenic substrate, the resulting product, […] which can be detected by a standard fluorescence plate reader. Data were normalized to the controls for basal activity (without enzyme) and 100% activity (with enzyme). The AC50 values were determined from concentration-response data modeled with the standard Hill equation.
# Assay buffer: 50 mM citric acid (titrated with potassium phosphate to pH 5.0), 100 mM potassium chloride, 10 mM sodium chloride, 1 mM magnesium chloride, 0.01% Tween-20.
# 1536-well assay protocol:
# (1) Add 2 ul/well of spleen homogenate (27 ug final)
# (2) Add 23 nL compounds in DMSO solution. The final titration was 0.5 nM to 58 uM.
# (3) Add 2 ul of substrate (1 mM final)
# (4) Incubate at 37C for 40 min.
# (5) Add 2 ul stop solution (1M NaOH and 1M Glycine mixture, pH 10)
# (6) Detect the assay plate in a ViewLux plate reader (PerkinElmer) with Ex=365 nm and Em=440nm.
# Keywords: Glucocerebrosidase, beta-glucosidase, Gaucher Disease, pharmacological chaperone, chaperone therapy, high throughput screening, glucocerebrosidase inhibitor, MLSMR, MLSCN, NIH Roadmap, qHTS and NCGC
# Potency means the concentration at half of the fitted maximal effect.
Compound,"activity change, negative = inhibition",Potency
COc1ccc2c(c1)O[C@@H](c1ccc3c(c1)OCO3)[C@H](OC(=O)NCCc1ccc(OC)c(OC)c1)C2=O,1.5% (inactive),
CC(=O)N1CCOc2ccc(S(=O)(=O)N3CCN(c4cccc(C(F)(F)F)c4)CC3)cc21,-3.52% (inactive),
Cn1nc(C(=O)OCC(=O)N(Cc2ccccc2)C(C)(C)C)c2ccccc2c1=O,-0.388% (inactive),
COc1cccc(NC(=O)CN(C)C(=O)/C=C/c2cn(-c3ccccc3)nc2-c2cccs2)c1,6.87% (inactive),
Cc1csc(NC(=O)C2CCN(S(=O)(=O)c3ccccc3)CC2)n1,-2.1% (inactive),
COc1ccccc1C(=O)Nc1ccc(C)c(S(=O)(=O)N2CCCCC2)c1,-1.07% (inactive),
CCCCC/C=C\C[C@H](O)/C=C/C=C/C=C/[C@@H](O)CCCC(=O)O,-0.244% (inactive),
CCc1nnc(NC(=O)C2CCN(C(=O)c3ccccc3C)CC2)s1,-0.449% (inactive),
CCC(=O)c1ccc(OCC(=O)N(CC)CC2COc3ccccc3O2)cc1 (stereo unspecified),-0.293% (inactive),
CCOC(=O)Cn1c(=O)sc2cccc(Cl)c21,9.84% (inactive),
CC(OC(=O)Cc1ccc(F)cc1)C(=O)N1CCc2ccccc21 (stereo unspecified),0.251% (inactive),
CCCN1CCC(=O)N(C(CSc2ccc(C)cc2)Cc2ccccc2)CC1 (stereo unspecified),-17.3% (inactive),
COc1ccc(CC(N)C(=O)NC2C(O)[C@H](n3cnc4c(N(C)C)ncnc43)O[C@@H]2CO)cc1 (stereo partly specified),1.71% (inactive),
COc1ccc(C2C(C#N)=C(/N=C/N3CCOCC3)OC3=C2C(=O)CC(C)(C)C3)cc1OC (stereo unspecified),12.4% (inactive),
OC[C@H]1O[C@@H](n2cnc3c(NC4CCCC4)ncnc32)[C@H](O)[C@H]1O,1.48% (inactive),
O=S(=O)(NC1CCN(S(=O)(=O)c2ccc3c(c2)OCCO3)CC1)c1c(F)cccc1F,-3.77% (inactive),
Cn1c2cc(B(O)O)sc2c2cnn(Cc3ccccc3F)c(=O)c21,-12.5% (inactive),
Cc1[nH]c(C)c(S(=O)(=O)N2CCN(c3cccc(C(F)(F)F)c3)CC2)c1C(=O)N1CCCC1,-10.1% (inactive),
Cc1cc(C)n2nc(C(=O)Nc3cccc(S(=O)(=O)N4CCOCC4)c3)nc2n1,2.72% (inactive),
Oc1ccc(N=Cc2c(O)ccc3ccccc23)cc1,,12.6 µM (active)
COc1cc2c(cc1OC)CN(C(C)C(=O)Nc1cccc(S(=O)(=O)N3CCOCC3)c1)CC2 (stereo unspecified),-1.61% (inactive),

Compound,"activity change, negative = inhibition",Potency
BrC1C(Br)C(Br)C(Br)C(Br)C1Br (stereo unspecified),7.49% (inactive),
CCC(=O)OCCNc1nc(-c2ccccc2)nc2ccccc12,,2 µM (active)
Cc1ccc(NC(=O)Cn2c(C)csc2=O)cc1,0.884% (inactive),
CC(=O)N1[C@H](C)C=C[C@]1(Cc1ccccc1)C(=O)NCc1ccccn1,7.18% (inactive),
COc1ccc(C2/C=C\CN(C(=O)c3ccc(C)cc3)C(Cc3ccccc3)C(=O)N2Cc2ccc(F)cc2)cc1 (stereo unspecified),-6.74% (inactive),
COC(=O)[C@@]1(C)C=C[C@@H](Cc2ccccc2)N1C(C)=O,-6.27% (inactive),
O=C1[C@H]2[C@H]3[C@H](O)[C@H](O)C/C(=N/OCc4ccccc4)[C@H]3CC[C@@H]2C(=O)N1Cc1ccccc1,4.77% [at 12.8 µM] (inactive),
O=C(CSc1nnc(COc2ccc(Cl)cc2)n1Cc1ccco1)N1CCNC1=O,1.42% (inactive),
CN1CCN(S(=O)(=O)c2ccc(N3CCN(c4ccccc4O)CC3)c([N+](=O)[O-])c2)CC1,-19% (inactive),
CC/C=C/C/C=C/C/C=C/CCCCCCCC(=O)OCC,inactive,
Cc1ccc(-n2nc(C)c(C(=O)O)c2-n2cccc2)cc1,-10.4% (inactive),
CCOC(=O)C1=C(C)NC2=C(C(=O)CC(C)(C)C2)C1c1ccsc1 (stereo unspecified),0.443% (inactive),
C#CCOCCOCCOCCNc1nc(N2CCN(C(=O)CCCCCCCCCCNC(=O)[C@H](CCCCN)n3cc(C)nn3)CC2)nc(N2CCN(C(=O)CCCCCCCCCCNC(=O)[C@H](CO)n3cc(CCCSC)nn3)CC2)n1,,15.8 µM (active)
CC1CCN(C(=O)COC(=O)CCC(=O)c2cccs2)CC1,-8.17% (inactive),
CNC(=O)[C@]1(C(F)(F)F)C[C@H](CCc2ccccc2)CCCO1,1.95% (inactive),
NCCC(=O)c1ccccc1N,2.36% (inactive),
C=CC(=C)CCC=C(C)C,10.8% (inactive),
CCCC(Cl)CCCC(Cl)CCC(Cl)CCC(Cl)CCC(Cl)CCCC(Cl)CCC (stereo unspecified),-0.806% (inactive),
Oc1ccc(-c2c(-c3ccccc3)nn3c(C(F)(F)F)cc(C(F)(F)F)nc23)cc1,-2.59% (inactive),
COC(=O)c1sc(NC(=O)COC(=O)C2CCC2)c(C(=O)OC)c1C,-10.4% (inactive),
COc1ccc(-c2nc(-c3ccccc3)oc2Nc2ccc3ccccc3c2)cc1,0.754% (inactive),

Compound,"activity change, negative = inhibition",Potency
COc1ccc(CCNC(=O)COC(=O)Cc2cccc(F)c2)cc1,-3.01% (inactive),
CC1Cc2ccccc2N1S(=O)(=O)c1cccc(C(=O)NCC(c2ccco2)N2CCCC2)c1 (stereo unspecified),-17.1% (inactive),
CN(CC(=O)NCCc1ccc(F)cc1)CC(=O)Nc1ccc(F)c(F)c1F,-17.8% (inactive),
COC(=O)C(CC(C)C)NS(=O)(=O)c1cc(Br)ccc1Br (stereo unspecified),-1.26% (inactive),
S=C(NCCCc1cnc[nH]1)NCCCN(Cc1ccc(Cl)c(Cl)c1)c1ccc(Br)cn1,,1 µM (active)
COC(=O)[C@H]1C[C@@H]1[C@H](NC(=O)Oc1ccc(F)cc1)c1ccccc1,2.79% (inactive),
CCNc1ncc2ncc(=O)n(Cc3cccc(OC)c3)c2n1,26.5% (inactive),
O=C(CSc1nnc(CN2CCCC2)n1-c1ccc(F)cc1)c1ccc2c(c1)OCO2,-3.16% (inactive),
C[C@H]1CC[C@H](C(=O)O)N[C@@H]1c1ccc(C#Cc2ccccc2)cc1,5.48% [at 12.8 µM] (inactive),
Cc1ccc(C(CC(=O)O)NC(=O)c2ccc(S(=O)(=O)N3CCCC3)cc2)cc1 (stereo unspecified),-0.149% (inactive),
COc1ccc(C2/C=C\CN(Cc3ccco3)C(C)C(=O)N2Cc2ccc(F)cc2)cc1 (stereo unspecified),-4.54% (inactive),
CCN(c1ccccc1)S(=O)(=O)c1cc(C(=O)NCc2ccccn2)ccc1C,-1.72% (inactive),
O=C(CCNS(=O)(=O)c1ccccc1)NCCCc1ccccc1,-3.56% (inactive),
C=CCN1C(=O)c2ccc(C(=O)N3CCC(C(=O)OCC)CC3)cc2C1=O,-1.64% (inactive),
CC(C)C[C@H](NC(=O)[C@H](O)[C@H](N)Cc1ccccc1)C(=O)O,-1.12% (inactive),
Cc1ccc(C)c(NC(=O)C(c2ccccc2)N2CCN(CC(=O)NC3CC3)CC2)c1 (stereo unspecified),-6.58% (inactive),
Cc1nnc(NC(=O)c2ccc3nccnc3c2)s1,-1.49% (inactive),
Cc1ccccc1CN1C(=O)c2ccccc2Sc2ccc(C(=O)NCCCN3CCOCC3)cc21,,11.2 µM (active)
COc1ccccc1-c1nc(NCCNC(C)=O)c2ccccc2n1,-7.54% (inactive),
